Shown are actives, neighbours in structure and some others; about 1.9% of the full set was active somewhere.
BRCA1 expr up: increases BRCA1 expression; MCF7-BRCA1-FFLuc reporter, luminescence, 48 h; response scale: scaled: vehicle 0%, 10 µM genistein 100%; Potency, µM (top dose mostly 46.1 µM), for inactives: at the top dose activation, most hits filed as activators; hit rate 1.1% among 380,000; also: potency is read from the fitted curve at half-maximal effect; nearly all actives have a fitted effect of over 80% in size
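48 h compound treatment of MCF7-BRCA1-FFLuc cells (phenol-red free MEM, 37 °C), then 15 min with luciferase substrate and luminescence imaging.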
RXFP1 antag: antagonists of human relaxin receptor RXFP1; Q9HBX9; HEK293-RXFP1, relaxin-stimulated cAMP HTRF, 30 min; hits give low values; activity change, negative = inhibition, % at 57.5 µM; hit rate 0.59% among 350,000; AID 1259400;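 active = activity change of -60% or lower, but not beyond a set lower limit; inconclusive = change between -60% and -40%, or beyond the set limit; inactive = change above -40%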; also: % is scaled to controls: 0 for no effect and ±100 for the full control effect
NPSR antagonist: neuropeptide S receptor (human) antagonism, cAMP; Q6W5P4; CHO-NPSR cells, cAMP TR-FRET, antagonist mode; Potency, µM (series often up to 38.3 µM), for inactives: at the top dose activity change, negative = inhibition, hits mostly inhibitors; hit rate 1% among 220,000; also: potency is read from the fitted curve at half-maximal effect; % is scaled to controls: 0 for no effect and ±100 for the full control effect; nearly all actives have a fitted effect of over 50% in size
Target sequence (Q6W5P4 whole entry, looked up): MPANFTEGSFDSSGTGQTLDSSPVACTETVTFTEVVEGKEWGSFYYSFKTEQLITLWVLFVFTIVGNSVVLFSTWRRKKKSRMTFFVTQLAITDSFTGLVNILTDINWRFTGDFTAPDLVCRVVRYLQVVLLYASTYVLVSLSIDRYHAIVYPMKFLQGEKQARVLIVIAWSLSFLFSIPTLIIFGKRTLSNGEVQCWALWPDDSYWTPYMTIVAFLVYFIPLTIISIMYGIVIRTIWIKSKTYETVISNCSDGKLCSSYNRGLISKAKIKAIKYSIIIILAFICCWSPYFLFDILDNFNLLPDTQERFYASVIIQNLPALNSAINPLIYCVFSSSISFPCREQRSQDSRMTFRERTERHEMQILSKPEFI
RXFP1 agonist: activates the human relaxin receptor RXFP1 | HEK293T-RXFP1 cAMP TR-FRET, 30 min; response scale: percent of porcine relaxin response, buffer zero | hit rate 0.3% among 370,000 | Q9HBX9 | Potency, µM (top dose mostly 57.5 µM), for inactives: at the highest dose activation, actives largely listed as activators; also: potency is read from the fitted curve at half-maximal effect; % is scaled to controls: 0 for no effect and ±100 for the full control effect; nearly all actives have a fitted effect of over 60% in size
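HEK293T cells stably expressing RXFP1 were pretreated with the PDE4 inhibitor Ro 20174, exposed to compounds for 30 min at 37C, lysed, and cAMP was read by TR-FRET. Data normalized to buffer (basal) and 29 nM porcine relaxin (100%).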
Giardia kill: kills Giardia lamblia; Giardia lamblia trophozoite viability; activity change, % at 7.66 µM, hits read low; hit rate 0.15% among 340,000; AID 540267; in the data active = activity change below about -80%; inconclusive = between about -30% and that limit;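 also: parasites exposed to compound for two days anaerobically before the ATP read; % is scaled to controls: 0 for no effect and ±100 for the full control effect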
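Luminescent ATP signal served as the viability read-out, measured 15-30 min after adding ATP detection reagent to trophozoites that had been incubated with compounds for 48 hrs at 37 deg C anaerobically at 100 cells/well.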
IL-2 act: activators of IL-2. IL-2 activation reporter assay, cell-based qHTS; stimulated with anti-CD3/CD4/CD28 beads; in transgenic mouse T cells. activation, % (series mostly up to about 46 µM). hit rate 0.065% among 360,000. AID 652025; in the data active = activation above about 50%; inconclusive = mostly about 30% to 49%; also: 0% is about no effect
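Using fluorescent plate cytometry, EGFP and DsRed are detected in transgenic mouse T cells stimulated 18 h at 37 degrees C with antibody-coated beads after 60 min compound pretreatment.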
Active calls of the source: *; ? = inconclusive; / = no result given; [ ] = remark or other dose. Unless noted, calls follow the shape of the dose curve; as a rule, active = well fitted curve in the direction sought with a large enough effect; inconclusive = small, poorly fitted or top-dose-only effect, or another doubt; inactive = no such curve, though single readings can be large; an effect the other way counts as inactive or inconclusive.

SMILES | BRCA1 expr up | RXFP1 antag | NPSR antagonist | RXFP1 agonist | Giardia kill | IL-2 act
COc1ccc(-n2nc(C(=O)NCC(=O)N3CCC4(CC3)OCCO4)c3ccccc3c2=O)cc1OC | 10µM* | 29 | / | ? | 0 | 0
CNc1ccc2nc3ccccc3[n+](C)c2c1 | -85% | -92* | / | 9% | -22 | -6
Clc1cccc(CNCCc2c[nH]c3ccccc23)c1 | -9% | -84* | / | 1% | -9 | 0
CC(C)CCn1c(N)c(C(=O)NCc2cccs2)c2nc3ccccc3nc21 | -56% | -1 | -17%[46.1 µM] | -2% | 11 | -2
O=C(C1CC(c2ccc(Cl)c(Cl)c2)=NO1)N1CCC2(CC1)OCCO2 (configuration not stated) | 8.9µM* | -12 | -14%[46.1 µM] | -1% | -1 | 5
COc1ccc(NC(=O)CCCn2c(=O)oc3ccccc32)cc1Cl | 7.1µM* | 2 | 9% | 3% | 11 | 1
CC[C@@]1(C(=O)OC)N[C@H](CN(C)C(=O)Nc2ccc(OC)cc2)[C@@H]2C(=O)N(Cc3ccccc3)C(=O)[C@@H]21 | 10µM* | / | / | / | -25 | 0
CNc1cccc(-c2ccc(N3CCN(C)CC3)nc2)n1 | ? | / | / | / | / | 1
CC(Cc1ccccc1)/[N+]([O-])=C\c1ccc(C(F)(F)F)cc1 (configuration not stated) | 10µM* | / | / | 0% | -10 | 1
O=c1[nH]c2ccccc2n1C1CCN(CCCC(c2ccc(F)cc2)c2ccc(F)cc2)CC1 | -53% | -68* | 6.3µM* | 6% | -11 | -1
C[C@]12C/C(=C/O)C(=O)C[C@@H]1CC[C@@H]1[C@@H]2CC[C@@]2(C)[C@H]1CC[C@]2(C)O | / | -99* | / | / | / | /
Cc1nn2c(=O)cc(COC(=O)c3ccccc3NC(=O)c3cccs3)nc2s1 | / | 2 | / | ? | / | /
N#CC(C#N)=NNc1ccc(S(N)(=O)=O)cc1 | 13% | -7 | -25% | 0% | -15 | -1
COc1ccc(CN2CC=C(c3ccc(F)cc3)CC2)cc1Br | -19% | -11 | / | 2% | 5 | -2
CC(C)Oc1cccc(NC(=O)c2ccccc2C(F)(F)F)c1 | / | -25 | / | / | / | /
Cn1nc(-c2ccccc2)nc2c(=O)n(C)c(=O)nc1-2 | -78% | / | / | / | -89* | /
O=C1NC(=O)N(Cc2ccccc2Cl)C(=O)/C1=C/c1cccs1 | 16% | -6 | -26% | -1% | 0 | -4
COc1cccc(C2=NOC(C(=O)N3CCC4(CC3)OCCO4)C2)c1 (configuration not stated) | ? | -10 | -8%[46.1 µM] | 0% | 2 | -1
CC(C)CNC(=O)c1c(N)n(Cc2ccco2)c2nc3ccccc3nc12 | -20% | 4 | 10µM* | 2% | 11 | 1
ClCCN(CCCl)c1ccc(/C=C/c2sc3ccccc3[n+]2CCCCI)cc1 | 17% | / | / | / | / | /
O=[N+]([O-])c1c(Cl)c(Cl)cc(Cl)c1Cl | / | 12 | / | / | / | /
CCC1CC2CC3c4[nH]c5ccc(OC)cc5c4CCN(C2)C13 (configuration not stated) | / | -31 | / | / | / | /
COc1cc(CC(C)N)cc2c1OCO2 (configuration not stated) | / | 17 | / | / | / | /
CCOC(=O)c1ccc(N2Cc3ccccc3C2=NC(=O)c2cccc([N+](=O)[O-])c2)cc1 | 5µM* | 7 | / | / | -9 | 1
S=C(SSC(=S)N1CCCCC1)N1CCCCC1 | / | 33 | / | / | / | /
SMILES | BRCA1 expr up | RXFP1 antag | NPSR antagonist | RXFP1 agonist | Giardia kill | IL-2 act
Cc1c(P(=S)(c2ccccc2)c2ccccc2)[n+]2ccccc2n1C | -40% | -2 | 1.3µM* | 2% | ? | 1
O=C1NC(=O)N(Cc2ccccc2)C(=O)/C1=C/c1cnc(-c2ccccc2)nc1 | 62% | -28 | 10µM* | 0% | 25 | -2
O=C1NC(=O)N(CCc2ccc(F)cc2)C(=O)/C1=C\C=C\c1ccccc1 | -15% | -18 | -59% | -4% | 13 | -1
Clc1ccc(C(c2ccc(Cl)cc2)C(Cl)(Cl)Cl)cc1 | / | -72* | / | / | / | /
Cc1nc2c(=O)n(C)c(=O)nc-2n(C)n1 | -97% | 16 | ? | 0% | -107* | -7
COCCNC(=O)c1c(NC(=O)c2ccc(Br)o2)n(Cc2ccccc2)c2nc3ccccc3nc12 | -9% | 5 | -41% | 9% | -17 | 2
C[C@H]1[C@@H]2Cc3ccc(O)cc3[C@]1(C)CCN2C | / | 11 | / | / | / | /
O=C(c1ccccc1)c1cn(CC(=O)N2CCCc3ccccc32)c2ccccc12 | -66% | -8 | 10µM* | 3% | -7 | 0
O=[N+]([O-])c1cc(C(F)(F)F)c(Cl)c([N+](=O)[O-])c1Nc1ncc(C(F)(F)F)cc1Cl | -69% | / | / | / | / | /
CCN(CC)c1ccc(N=Cc2c(O)n(Cc3ccco3)c(=O)[nH]c2=O)cc1 | -41% | -19 | -6% | -1% | -28 | 84*
C[n+]1c2ccccc2nc2ccc(NCCO)cc21 | -48% | -39 | / | 17% | 7 | 0
CN1C(=O)NC(=O)/C(=C\C=C\c2ccccc2[N+](=O)[O-])C1=O | -85% | -38 | 10µM* | 2% | 1 | -6
CNC(=O)Oc1ccc(-c2cn3cc(C)ccc3n2)cc1 | ? | -2 | 7% | 1% | -108* | 0
Cc1ccc(N2Cc3ccccc3C2=N)cc1[N+](=O)[O-] | -16% | -6 | 7% | 0% | -6 | 1
C[C@]12CC[C@H]3[C@@H](CC[C@@]45O[C@H]4C(O)=C(C#N)C[C@]35C)[C@H]1CC[C@H]2O | / | -22 | / | / | / | /
CCCN(CCC)C(=O)Cc1c(-c2ccc(Cl)cc2)nc2ccc(Cl)cn12 | / | -33 | / | / | / | /
Cc1ccccc1[N+](=O)[O-] | 5% | / | / | 0% | 5 | -1
O=C(O)c1sc2cc(Cl)ccc2c1Cl | / | / | -27% | 14µM* | / | /
NC(=O)c1ccc(N=Cc2c(O)n(Cc3ccco3)c(=O)[nH]c2=O)cc1 | -7% | -5 | 15% | 2% | 2 | 1
CC(C(=O)c1ccccc1)N(C)C (configuration not stated) | / | 2 | / | / | / | /
Nc1ccc(C2(c3ccc(N)cc3)c3ccccc3-c3ccccc32)cc1 | -89% | -80* | 6% | 0% | 10 | -3
Cc1ccc(-n2c(O)c(/C=N/Nc3ccccc3)c(=O)[nH]c2=O)cc1C | -23% | -70* | 17% | 0% | 6 | 0
CCC(CC)(CNC(=O)CCCO)c1cccc(OC)c1 | / | -5 | / | / | / | /
CC1COC2(c3ccccc3Cl)c3cc(Cl)ccc3NC(=O)CN12 (configuration not stated) | / | -36 | / | / | / | /
CNc1cc(Cl)c2nonc2c1[N+](=O)[O-] | -97% | -81* | 10µM* | 10% | 7 | -2
